Screening results from PubChem.
PRMT1 inh = inhibitors of human PRMT1; AID 652257; Q99873; recombinant PRMT1, activity-based probe fluorescence polarization; 1.3% of 370,000 active; inhibition, % at 2.79 µM;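 active = inhibition above about 21% made by adding two undisclosed values, limit read from the data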
Rtt109 Vps75 = inhibitors of Candida albicans Rtt109/Vps75 histone acetyltransferase; Q5AAJ8; purified Rtt109/Vps75, ThioGlo CoA-SH fluorescence, 4 h; inhibition, % at 34.9 µM; 0.16% of 330,000 active; AID 540336;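 active = inhibition of at least 50% in every replicate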
Target sequence (Q5AAJ8 whole entry, looked up): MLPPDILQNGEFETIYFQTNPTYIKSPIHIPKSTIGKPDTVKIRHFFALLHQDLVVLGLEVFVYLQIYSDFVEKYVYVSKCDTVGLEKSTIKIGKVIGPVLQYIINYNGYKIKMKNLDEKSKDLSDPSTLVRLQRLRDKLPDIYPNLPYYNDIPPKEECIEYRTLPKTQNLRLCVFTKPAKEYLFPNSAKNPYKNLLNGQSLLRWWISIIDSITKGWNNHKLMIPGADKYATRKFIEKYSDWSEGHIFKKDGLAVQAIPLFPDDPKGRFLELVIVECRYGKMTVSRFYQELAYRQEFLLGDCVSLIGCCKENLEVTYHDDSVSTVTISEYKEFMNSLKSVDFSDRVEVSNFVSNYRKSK
ALR H2O2 inh = blocks human ALR sulfhydryl oxidase activity. 3.8% of 290,000 active. inhibition, % (no concentration beside the values). purified ALR, DTT oxidation, H2O2 HRP-luminol luminescence. P55789;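 active = mean replicate inhibition above about 79%, with every replicate also reaching it, limit read from the data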
Target sequence (P55789 whole entry, looked up): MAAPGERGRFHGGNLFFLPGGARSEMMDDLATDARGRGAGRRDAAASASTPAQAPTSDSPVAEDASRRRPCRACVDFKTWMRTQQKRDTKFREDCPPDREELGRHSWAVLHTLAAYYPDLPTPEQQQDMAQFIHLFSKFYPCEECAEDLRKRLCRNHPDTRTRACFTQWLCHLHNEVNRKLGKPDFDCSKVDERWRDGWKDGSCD
LANA-H2B inh = blocks KSHV LANA binding to histone H2A/H2B; Q9QR71; cell-free LANA-H2A/H2B peptide, fluorescence polarization; inhibition, % (test concentration not listed); 0.6% of 320,000 active; AID 2629; in the data active = inhibition mostly above about 10%, no sharp cut-off; inactive = mostly below about 6.7%
rCAG RNA binder = molecules binding r(CAG) RNA repeats; AID 651821; inhibition, % at 3 µM; 1.3% of 370,000 active; r(CAG) RNA repeat, TO-PRO-1 dye displacement fluorescence;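 active = inhibition above the plate cutoff, the mean of all test compounds on that plate plus 3 SD, cut at about 35% in these data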;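 note: higher means more dye released from RNA so lower well fluorescence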
ABHD5 PLIN5 PPI = blocks binding of human ABHD5 to perilipin-5; Split G. princeps luciferase complementation, luminescence, 4 h; inhibition, % at 4 µM; 0.78% of 360,000 active; AID 602281;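 active = inhibition above the mean inhibition across every tested compound plus 3 SD, cut at about 22% in these data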
ABHD5 PLIN5 conf = ABHD5-PLIN5 interaction inhibition, confirmed | shares compounds with ABHD5 PLIN5 PPI | biochemical ABHD5-PLIN5 interaction, luminescence | inhibition, % at 4 µM | 67% of 2,200 active | AID 651612; in the data active = inhibition above about 23%
HNF4 split-luc = counter-screen for ABHD5-PLIN5 inhibitors: HNF4 split-luciferase; HNF4 dimerization, luminescence, biochemical; AID 651674; 77% of 2,200 active; shares compounds with ABHD5 PLIN5 PPI; inhibition, % at 4 µM;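 active = mean inhibition across replicate wells exceeding the computed hit threshold, cut at about 13% in these data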;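 note: light from luciferase halves that rejoin when HNF4 fusion proteins dimerize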
rCAG bind conf = r(CAG) RNA repeat binding, confirmation; shares compounds with rCAG RNA binder; TO-PRO-1 dye displacement fluorescence; inhibition, % at 3 µM; 70% of 4,300 active;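 active = inhibition above a per-plate cutoff, the mean inhibition of sample wells plus 3 SD, cut at about 35% in these data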;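 note: loss of TO-PRO-1 fluorescence as compound displaces dye from 1x1 AA loop RNA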
dCAG dye counter = DNA CAG dye complex inhibition counter-screen. inhibition, % at 3 µM. d(CAG) DNA oligo TO-PRO-1 dye displacement, fluorescence. 94% of 4,300 active. shares compounds with rCAG RNA binder;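 active = inhibition above its plate's cutoff, the mean test-well inhibition plus 3 SD, cut at about 4.8% in these data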;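 note: hits displace the dye from DNA and so lower well fluorescence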
DNA CAG DR = counter-screen for rCAG binders: inhibitors of DNA CAG TO-PRO-1 complex. shares compounds with rCAG RNA binder. DNA CAG/GTC duplex TO-PRO-1 dye displacement fluorescence. IC50, µM. 20% of 250 active. AID 686960; in the data active = IC50 below about 10 µM
PRMT1 confirm = confirmation of human PRMT1 inhibitors. shares compounds with PRMT1 inh. recombinant His-PRMT1, activity-based probe fluorescence polarization. inhibition, % at 2.79 µM. 42% of 3,300 active. AID 687036;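 active = mean inhibition across replicates above the hit cutoff derived for the earlier primary screen, cut at about 22% in these data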
Of the large screens only hits and unclear results are named; the others gave an inactive call (follow-up assays come after a bar, where shown). Compounds with a hit are over-represented: about 5.9% of the library has one in this group of screens.

O=[N+]([O-])c1ccc(N/N=C/c2ccc(O)c(O)c2O)c(S(=O)(=O)N2CCOCC2)c1	PRMT1 inh 35, rCAG RNA binder 69 (no result: ALR H2O2 inh, LANA-H2B inh) | rCAG bind conf 84 | dCAG dye counter 52 | PRMT1 confirm 56
O=C(/C=C1\C(=O)Nc2ccccc21)/C=C1\C(=O)Nc2ccccc21	PRMT1 inh 52.6, rCAG RNA binder 39.0, ABHD5 PLIN5 PPI 63.0 (no result: ALR H2O2 inh, LANA-H2B inh) | ABHD5 PLIN5 conf 101.5 | HNF4 split-luc 105.2 | rCAG bind conf inactive | dCAG dye counter 19.8 | PRMT1 confirm 74.4
COc1ccc(C(C)(O)c2nc(-c3ccc(OC)nc3)cs2)cc1 (stereo not drawn)	none (no result: Rtt109 Vps75, ALR H2O2 inh, LANA-H2B inh)
O=C(c1ccccc1)c1ccccc1N1C(=O)C=CC1=O	PRMT1 inh 84.8, ABHD5 PLIN5 PPI 44.0 | ABHD5 PLIN5 conf 45.0 | HNF4 split-luc 105.4 | PRMT1 confirm 97.0
COc1ccc(C2CCC3(CCC(=O)N3CCOC(=O)NCc3ccc(Cl)cc3)CC2)cc1 (stereo not drawn)	none (no result: Rtt109 Vps75, ALR H2O2 inh, LANA-H2B inh, ABHD5 PLIN5 PPI)
O=C1C=CC(=O)N1CCNc1ncc(C(F)(F)F)cc1Cl	PRMT1 inh 92.0, ABHD5 PLIN5 PPI 45.2 (no result: ALR H2O2 inh, LANA-H2B inh) | ABHD5 PLIN5 conf 61.4 | HNF4 split-luc 107.0 | PRMT1 confirm 89.7
Cc1ccc(Oc2ccc(-c3nc(N)nc(N)n3)cc2)cc1	none
COC(=O)[C@]12C[C@H](CC(=O)N3CCC(c4ccccc4)CC3)C(=O)N(CCc3ccc(OC)c(OC)c3)C1=C[C@H](C1CCCC1)O[C@@H]2C	none (no result: Rtt109 Vps75, ALR H2O2 inh, LANA-H2B inh, ABHD5 PLIN5 PPI)
O=C1C=CC(=O)N1c1ccccc1N1C(=O)C=CC1=O	PRMT1 inh 92.7, ABHD5 PLIN5 PPI 30.4 (no result: ALR H2O2 inh, LANA-H2B inh) | ABHD5 PLIN5 conf 64.1 | HNF4 split-luc 109.4 | PRMT1 confirm 89.9
C[C@H]1C(=O)CC[C@@]23CCCN2C(=O)CCC[C@@H]13	none (no result: Rtt109 Vps75, ALR H2O2 inh, LANA-H2B inh, rCAG RNA binder, ABHD5 PLIN5 PPI)
COc1cc(/C=C2/SC(=S)N(C)C2=O)ccc1OC(=O)c1ccco1	none
O=C(Nn1c(O)c(C=C2N=c3ccccc3=N2)sc1=S)c1ccccc1	PRMT1 inh 49, rCAG RNA binder 51 | rCAG bind conf inactive | dCAG dye counter 9.6 | PRMT1 confirm inactive
O=C(O)c1ccccc1NS(=O)(=O)c1cccc(-n2sc3ccccc3c2=O)c1	PRMT1 inh 93.6, Rtt109 Vps75 152.7, ALR H2O2 inh 98.5, rCAG RNA binder 71.6, ABHD5 PLIN5 PPI 36.7 | ABHD5 PLIN5 conf 92.8 | HNF4 split-luc 115.0 | rCAG bind conf 74.4 | dCAG dye counter 34.0 | DNA CAG DR 7.2 | PRMT1 confirm 93.0
C[N+]1=C(N)N[C@@]2(C=C3CCCCC3n3c(=O)n(-c4ccccc4)c(=O)n32)C1 (stereo partly drawn)	none (no result: Rtt109 Vps75, ALR H2O2 inh, LANA-H2B inh, ABHD5 PLIN5 PPI)
C[C@@H]1COC(=O)[C@H](NC(=O)OCC2c3ccccc3-c3ccccc32)C/C=C\C[C@@H](CC(=O)N[C@H](CO)Cc2ccccc2)C(=O)N1	none
O=C(Nc1ccccc1)C1=C(c2ccccc2)S(=O)(=O)CCS1(=O)=O	PRMT1 inh 46.7, ABHD5 PLIN5 PPI 87.6 (no result: ALR H2O2 inh, LANA-H2B inh) | ABHD5 PLIN5 conf 99.9 | HNF4 split-luc 108.5 | PRMT1 confirm 56.2
NC(=S)N/N=C/c1ccccc1O	none
Cc1noc(NS(=O)(=O)c2ccc(NC(=O)CSc3nc4ccccc4s3)cc2)c1C	PRMT1 inh 40, ALR H2O2 inh 99, rCAG RNA binder 70 | rCAG bind conf 61 | dCAG dye counter 25 | PRMT1 confirm 37
COc1cc(C=C2C(=O)C=CC2=O)ccc1O	PRMT1 inh 91.0, rCAG RNA binder 72.5, ABHD5 PLIN5 PPI 99.2 (no result: Rtt109 Vps75, ALR H2O2 inh, LANA-H2B inh) | ABHD5 PLIN5 conf 94.4 | HNF4 split-luc 107.6 | rCAG bind conf inactive | dCAG dye counter 5.4 | PRMT1 confirm 100.0
